This is an account of results in PubChem BioAssay (Tox21).

Each structure is given as a SMILES string. Inconclusive results are not listed. A call without a number means that no potency is given here. The source made the active and inactive calls. Calls come from the whole dose curve; as a rule, active = well fitted cell-killing curve with a large enough effect in the repeat runs; inconclusive = weak or mixed curves; inactive = no such curve, though single readings can be large or run the other way.

This assay can be described thus: qHTS assay to identify small molecule antagonists of the peroxisome proliferator-activated receptor delta (PPARd) signaling pathway - cell viability counter screen (AID 743213). Note: nearly all actives have a fitted effect of over 50% in size. Particulars: PPARd-bla HEK293H viability, CellTiter-Glo luminescence, 17 h; series mostly up to 62 µM. From the text:
U.S. Tox21 Program National Center for Advancing Translational Sciences [NCATS] NIH Chemical Genomics Center [NCGC] U.S. Environmental Protection Agency [EPA] National Institutes of Environmental Health Sciences [NIEHS] National Toxicology Program [NTP] U.S. Food and Drug Administration [FDA] Tox21 Assay Overview: The peroxisome proliferator-activated receptors (PPARs) are lipid-activated transcription factors of the nuclear receptor superfamily with three distinct subtypes namely PPAR alpha, PPAR delta (PPARd) and PPAR gamma. All these subtypes heterodimerizes with Retinoid X receptor (RXR) and have different physiological functions. […] To identify the compounds that inhibit PPAR-delta signaling, GeneBLAzer PPAR delta UAS-bla HEK293H cell line (Invitrogen, Carlsbad, CA, USA) containing a beta-lactamase reporter gene under the control of an Upstream Activator Sequence (UAS) was used to screen the Tox21 compound library. The cytotoxicity of the Tox21 compound library against the PPARd-bla cell line was tested in parallel by measuring the cell viability using CellTiter-Glo assay (Promega, Madison, WI) in the same wells.
Tox21 Assay Protocol Summary: PPARd-bla cells were dispensed at 3000 cells/5uL/well in 1536-well black wall/clear bottom plates using a Multidrop Combi (Thermo Fisher Scientific, Waltham, MA) dispenser. After the assay plates were incubated at 37 C and 5% CO2 for 5 h, 23 nL of compounds dissolved in DMSO, positive controls or DMSO only was transferred to the assay plate by a Pintool station (Kalypsys, San Diego, CA), followed by addition of 1ul L165041 (300 nM, final concentration in the wells). The assay plates were incubated at 37 C for 17 h, and then 1 uL of LiveBLAzerTM B/G FRET substrate was added using a Bioraptr Flying Reagent Dispenser (FRD) workstation (Beckman Coulter, Indianapolis, IN, USA). The assay plates were incubated at room temperature for 2 h and fluorescence intensity was measured by an Envision plate reader (PerkinElmer, Shelton, CT). For cell viability readout that measures cytotoxicity, 3 ul/well of CellTiter-Glo reagent was added into the assay plates using a Bioraptr FRD. After 30 min incubation at room temperature, the luminescence intensity in the plates was measured using a ViewLux plate reader (PerkinElmer).
`CC(C)OC(=O)c1ccccc1`: the Potency entry was “inactive”.

On to `O=C1CCCC(=O)C1`, for which the Potency entry was “inactive”.

For the molecule `COc1ccc2c(c1)CCCC2=O`, the Potency result is “inactive”.

As for `N#Cc1ccc(C2CCCc3cncn32)cc1` (stereo not given), the Potency entry is “inactive”.

For `CC(=O)Nc1c(I)cc(I)c(C(=O)O)c1I`, the Potency entry is “inactive”.

Consider `CC(C)NC(=O)NC(C)C`, for which the Potency result is “inactive”.

Turning to `COC(=O)CCSCCC(=O)OC`, the Potency entry was “inactive”.

Take `COC(=O)CC(C)=O`: the Potency entry is “inactive”.

With `CC(C)=CCCC(C)CC(=O)O` (stereo not given), the Potency result is “inactive”.

As to `CC(C)CNCC(C)C`, the Potency result is “inactive”.

On to `OCCOc1ccc(OCCO)cc1`, for which the Potency entry is “inactive”.

Consider `Nc1nc2c(ncn2COC(CO)CO)c(=O)[nH]1`, for which the Potency entry is “inactive”.

Turning to `CCc1ccc(O)c(OC)c1`, the Potency result is “inactive”.

Consider `CC/C=C\CCOC(C)=O`, for which the Potency entry is “inactive”.

As for `C=C1CC[C@H]2C[C@@H]1C2(C)C`, the Potency entry was “inactive”.

`O=C1OC(=O)C2CCCCC12` (stereo not given): the Potency result was “inactive”.

For `Cc1cnc(NS(=O)(=O)c2ccc(N)cc2)nc1`, the Potency entry is “inactive”.

In the case of `C/C=C(\C)C#N`, the Potency result is “inactive”.

On to `C[C@H]1C[C@@H](O)CC(C)(C)C1`, for which the Potency result is “inactive”.

Take `c1ccc([C@H]2CN3CCSC3=N2)cc1`: the Potency result was “inactive”.

As for `O=C(CCCN1CCN(c2ccccn2)CC1)c1ccc(F)cc1`, the Potency result was “inactive”.

For the molecule `CO[C@]12C[C@@H](COC(=O)c3cncc(Br)c3)CN(C)[C@@H]1Cc1cn(C)c3cccc2c13`, the Potency entry is “inactive”.

With `Cn1cc(S(C)=O)c(=O)c2ccc(F)cc21` (stereo not given), the Potency entry is “inactive”.

For `COc1c(N2C[C@@H]3CCCN[C@@H]3C2)c(F)cc2c(=O)c(C(=O)O)cn(C3CC3)c12`, the Potency entry is “inactive”.

Consider `O=C(O)COc1nn(Cc2ccccc2)c2ccccc12`, for which the Potency result is “inactive”.

In the case of `CCOC(=O)c1ccc(C)cc1`, the Potency result is “inactive”.

For `COC(=O)C1=C(C)NC(C)=C(C(=O)OC)C1c1ccccc1[N+](=O)[O-]`, the Potency result was “inactive”.

On to `C1CN(CCOCCN2CCOCC2)CCO1`, for which the Potency entry was “inactive”.

For the molecule `NS(=O)(=O)c1ccc(C(=O)O)cc1`, the Potency result is “inactive”.

With `O=C1CC2CC1C1CCCC21` (stereo not given), the Potency result was “inactive”.

Regarding `COC(=O)c1cc(C(=O)OC)cc(S(=O)(=O)O)c1`, the Potency result was “inactive”.

Turning to `CCCc1cc(C(N)=S)ccn1`, the Potency entry was “inactive”.

Consider `CN(C)CCCNCCCN(C)C`, for which the Potency result is “inactive”.

Take `Nc1cc(=O)[nH]c(N)n1`: the Potency result was “inactive”.

With `C=CCS(=O)(=O)O`, the Potency result was “inactive”.

Turning to `CCC=O`, the Potency result is “inactive”.

For the molecule `NCCc1cnc[nH]1`, the Potency result is “inactive”.

On to `CCCCCSCCCCC`, for which the Potency result is “inactive”.

For `N[C@H]1CN(c2c(F)cc3c(=O)c(C(=O)O)cn(C4C[C@H]4F)c3c2Cl)CC12CC2` (stereo not given in full), the Potency result is “inactive”.

Consider `C[N+](C)(C)CC(O)CC(=O)[O-]` (stereo not given), for which the Potency entry was “inactive”.
